Measurements reported in PubChem BioAssay (NCI).
The panel holds about 79,000 compounds, 15% with a hit somewhere; the sample as a whole holds those more often. Active and inactive are the calls of the source. Cut-off read from the data, not from the text of the source: active = growth inhibition above about 70%; inactive = the rest.

Experiments:
[1] = NCI Yeast Anticancer Drug Screen. Data for the rad50 strain (AID 155);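 note: 0% = growth of vehicle-only cultures of the same strain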; details: S. cerevisiae rad50 strain growth inhibition, hits give high values
In short: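 Relative growth inhibition (compound vs vehicle) was measured in yeast with a defined repair-gene alteration.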

[2] = NCI Yeast Anticancer Drug Screen. Data for the mec2-1 strain (AID 157); details: S. cerevisiae mec2-1 strain, hits give high values
In short: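 Growth inhibition is read against vehicle-treated controls after compound exposure of the mec2-1 yeast strain, which is defective in DNA damage repair or cell cycle control.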

[3] = NCI Yeast Anticancer Drug Screen. Data for the sgs1 mgt1 strain (AID 161);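 note: 0% = growth of cultures given vehicle only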; details: S. cerevisiae sgs1 mgt1 strain, hits give high values
In short: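 This yeast growth screen uses a strain with defined DNA-repair lesions; compound-treated growth is compared with vehicle-treated growth.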

[4] = NCI Yeast Anticancer Drug Screen. Data for the cln2 rad14 strain (AID 165);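 note: 0% = growth equal to vehicle treated cultures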; details: S. cerevisiae cln2 rad14 strain, hits give high values
In short: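 Growth inhibition, relative to vehicle-treated controls, is the read-out. The test organism is a yeast strain with defined genetic alterations, cln2 rad14.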

[5] = NCI Yeast Anticancer Drug Screen. Data for the bub3 strain (AID 167); details: S. cerevisiae bub3 mutant strain, hits give high values
In short: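 Screening used yeast with an engineered genetic alteration affecting cell cycle control. Compound-exposed cultures were compared with vehicle cultures, and reduced growth was taken as inhibition.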

[6] = NCI Yeast Anticancer Drug Screen. Data for the mlh1 rad18 strain (AID 175); details: S. cerevisiae mlh1 rad18 strain growth inhibition, hits give high values
In short: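 Cells of a genetically altered yeast strain, deficient in DNA damage repair, were treated with compound. Their growth was then compared with that of vehicle-treated cultures to give inhibition.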

[7] = at 5.0 µM (retest, dose inferred, filed as 0.5)
[8] = at 50.0 µM (retest, dose inferred, filed as 5.0)

Measured: growth inhibition

CC/C(C)=N/OC(=O)Nc1ccccc1
inactive: [1]; [7] 5% | [1]; [8] 0% | [1]; at 50.0 µM 39.1% | [2]; [7] -22% | [2]; [8] 5% | [2]; at 50.0 µM 17.2% | [3]; [7] 2% | [3]; [8] 20% | [3]; at 50.0 µM 64.7% | [4]; [7] 5% | [4]; [8] 8% | [4]; at 50.0 µM 11.2% | [5]; [7] -74% | [5]; [8] 2% | [5]; at 50.0 µM 0.05% | [6]; [7] 1% | [6]; [8] 14% | [6]; at 50.0 µM 34%

OC(C/C(=N\N=C(/CC(O)(C(F)(F)F)C(F)(F)F)c1ccccc1)c1ccccc1)(C(F)(F)F)C(F)(F)F
active: [6]; at 50.0 µM 71.1%
inactive: [1]; [7] -2% | [1]; [8] 2% | [1]; at 50.0 µM 62.6% | [2]; [7] -6% | [2]; [8] -11% | [2]; at 50.0 µM 51% | [3]; [7] -7% | [3]; [8] -17% | [3]; at 50.0 µM 50.9% | [4]; [7] 6% | [4]; [8] 12% | [4]; at 50.0 µM 62.1% | [5]; [7] 1% | [5]; [8] -5% | [5]; at 50.0 µM 69% | [6]; [7] -8% | [6]; [8] 3%

O=C(CC(c1ccccc1)N1CCCCC1)OC1c2ccccc2-c2ccccc21 (configuration not stated)
inactive: [1]; [7] -2% | [1]; [8] 28% | [2]; [7] 17% | [2]; [8] 43% | [2]; at 50.0 µM 9.35% | [3]; [7] 30% | [3]; [8] 54% | [3]; at 50.0 µM 55.8% | [4]; [7] 0% | [4]; [8] 23% | [4]; at 50.0 µM 54.1% | [5]; [7] -1% | [5]; [8] 24% | [5]; at 50.0 µM 70% | [6]; [7] 35% | [6]; [8] 56% | [6]; at 50.0 µM 55.8%
active: [1]; at 50.0 µM 70.1%

COc1ccc(Oc2ccc(C(=O)C(CN(C)C)CN(C)C)cc2)cc1
active: [1]; [8] 96% | [1]; at 50.0 µM 84% | [2]; [8] 97% | [2]; at 50.0 µM 87.8% | [3]; [8] 98% | [3]; at 50.0 µM 85.8% | [4]; [8] 95% | [4]; at 50.0 µM 87.8% | [5]; [8] 96% | [5]; at 50.0 µM 85.6% | [6]; [8] 96% | [6]; at 50.0 µM 86.5%
inactive: [1]; [7] -4% | [2]; [7] -13% | [3]; [7] 11% | [4]; [7] -2% | [5]; [7] -3% | [6]; [7] 0%

CCCCCCCCCCN(CCCCCCCCCC)C(=O)COc1c2cc(C(C)(C)C)cc1Cc1cc(C(C)(C)C)cc(c1OCC(=O)N(CCCCCCCCCC)CCCCCCCCCC)Cc1cc(C(C)(C)C)cc(c1OCC(=O)N(CCCCCCCCCC)CCCCCCCCCC)Cc1cc(C(C)(C)C)cc(c1OCC(=O)N(CCCCCCCCCC)CCCCCCCCCC)C2
active: [1]; [7] 98% | [1]; [8] 92% | [1]; at 50.0 µM 85.8% | [2]; [7] 98% | [2]; [8] 95% | [2]; at 50.0 µM 89.3% | [3]; [7] 99% | [3]; [8] 95% | [3]; at 50.0 µM 89% | [4]; [7] 98% | [4]; [8] 94% | [4]; at 50.0 µM 87.3% | [5]; [7] 99% | [5]; [8] 94% | [5]; at 50.0 µM 87.8% | [6]; [7] 97% | [6]; [8] 92% | [6]; at 50.0 µM 84.8%

O=[N+]([O-])c1nccn1CCCNCCCn1ccnc1[N+](=O)[O-]
inactive: [1]; [7] 27% | [1]; [8] 28% | [1]; at 50.0 µM 0.45% | [2]; [7] 0% | [2]; [8] -2% | [2]; at 50.0 µM 1.2% | [3]; [7] 15% | [3]; [8] 26% | [3]; at 50.0 µM -6.7% | [4]; [7] 24% | [4]; [8] 17% | [4]; at 50.0 µM -20.1% | [5]; [7] 8% | [5]; [8] 14% | [5]; at 50.0 µM -14.9% | [6]; [7] 24% | [6]; [8] 20% | [6]; at 50.0 µM 21.1%

ClC1(Cl)C(Cl)(Cl)C12c1ccccc1-c1ccccc12
active: [1]; [8] 94% | [1]; at 50.0 µM 98.6% | [2]; [8] 97% | [2]; at 50.0 µM 98.8% | [3]; [8] 98% | [3]; at 50.0 µM 99% | [4]; [8] 95% | [4]; at 50.0 µM 86.8% | [5]; [8] 95% | [5]; at 50.0 µM 98% | [6]; [8] 96% | [6]; at 50.0 µM 98.6%
inactive: [1]; [7] 14% | [2]; [7] -26% | [3]; [7] 15% | [4]; [7] 2% | [5]; [7] 28% | [6]; [7] 29%

Oc1ccc(-c2nnc(-c3ccccc3)nn2)cc1
inactive: [1]; [7] -154% | [1]; [8] -160% | [1]; at 50.0 µM 56.4% | [2]; [7] -48% | [2]; [8] -53% | [2]; at 50.0 µM 8.95% | [3]; [7] -66% | [3]; [8] -63% | [3]; at 50.0 µM -3.9% | [4]; [7] -47% | [4]; [8] -66% | [4]; at 50.0 µM -52.5% | [5]; [7] -47% | [5]; [8] -19% | [5]; at 50.0 µM 58.5% | [6]; [7] -121% | [6]; [8] -147% | [6]; at 50.0 µM -9.85%

CC12CC[C@@H](C(C)(C)O)C1[C@@H](O)CC1(C)C2CCC2[C@@]3(C)CC[C@H](O)C(C)(C)C3C(O)C[C@]21C (some centres not stated)
inactive: [1]; [7] 17% | [2]; [7] 19% | [3]; [7] 9% | [4]; [7] 17% | [5]; [7] 15% | [6]; [7] 41%
active: [1]; [8] 98% | [1]; at 50.0 µM 90% | [2]; [8] 99% | [2]; at 50.0 µM 92.5% | [3]; [8] 98% | [3]; at 50.0 µM 92.3% | [4]; [8] 98% | [4]; at 50.0 µM 91.4% | [5]; [8] 98% | [5]; at 50.0 µM 91.8% | [6]; [8] 98% | [6]; at 50.0 µM 91.8%
